From the emibetuzumab library of Makowski et al. (2022)
The list shows a part of the results. How many sequences the whole screen found active is unknown.

B1: VH:VL chains; a variant is named by its letters at X, in order (parent)
chain 1: QVQLVQSGAEVKKPGASVKVSCKASGYTFTDYXMHWVRQAPGQGLEWMGXVNPNXXXTTYNQKFEGRVTMTTDTSTSTAYMELRSLRSDDTAVYYCARXNXLDXWGQGTTVTVSS
chain 2: DIQMTQSPSSLSASVGDRVTITCSVSSSVSSIYLHWYQQKPGKAPKLLIYSTSNLASGVPSRFSGSGSGTDFTLTISSLQPEDFATYYCQVYSGYPLTFGGGTKVEIK

Variants of: B1
Test: yeast display scFab, FACS + sequencing
Settings: with MET
Outline: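 A yeast surface library of scFab variants carrying heavy-chain CDR mutations went through two magnetic enrichment rounds on Protein A beads coated with HGFR-Fc, then FACS. For sorting, cells were labelled for 3 h at room temperature with 1 nM HGFR-Fc and anti-Myc in PBSB containing 1% milk, and the top 50% of antigen-positive cells were gated. Input and round-3 sorted populations were deep sequenced in two replicates. A sequence was called an antigen binder if it appeared in both antigen-positive samples and a non-binder if it appeared only in the input.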

Variant | antigen binding call
SGGTGDVF | no binding
FTGEADAS | no binding
AARADSWV | no binding
YRRGSAGF | binds
YRRGDAGF | binds
ARRGGSGF | no binding
YRKGGAGF | binds
YRRGSSGF | binds
YAGGDDGA | no binding
SETTDSSA | no binding
DAGGGYGV | no binding
AGERNVAS | no binding
YRRKGASV | binds
YRRGGALV | binds
YRRKGALV | binds
ATKAASWV | no binding
FRGGSSGS | binds
FRGGDYGS | no binding
FRGGGSGS | binds
ATTGGDWD | no binding
YRKRGAGA | binds
YRKRGAAA | binds
VTGEDAGS | no binding
YRERSDVS | no binding

Variant | antigen binding call
YAGRGDAS | no binding
YKTGGASS | binds
YKGRGAAS | binds
YRGKGALS | binds
YAGRGSAS | no binding
YRGGGDVS | binds
YTGTSDVS | no binding
YTGTSDVY | no binding
FTRGADAV | no binding
DAGGDDVY | no binding
VRGRGALS | binds
YAGRGDVS | no binding
YKGRGALS | binds
YKGRGAVS | binds
YKTRGAVS | no binding
YKGRGASS | binds
YKGEGFSS | no binding
VETEGAVY | no binding
DKEGGDGV | no binding
AATTDSGV | no binding
VREGDDAV | no binding
DRAGDDGS | no binding
YRGKSDGS | no binding
YRGGGALS | binds

Variant | antigen binding call
YRGGSDGS | binds
YRGRGALS | binds
DRGGGDAS | no binding
SEARSDVV | no binding
DREEGAVV | no binding
YRERGAVV | binds
YKGEGDVV | no binding
YKERGDVV | binds
SRTRGFVV | no binding
FRERGAVV | binds
FRTRGAVV | binds
SKERGDVV | no binding
VAETAAAA | no binding
AEARAAGS chain 1 V37I | no binding
VARAADAD | no binding
ATGEGDWS | no binding
VGATSFSA | no binding
YEKGGDGV | no binding
YKKGGSGV | binds
YKGAASGV | no binding
YKGGSSGV | binds
YKAGGSGV | binds
YKERASGV | no binding
YKGGSFGV | no binding

Variant | antigen binding call
FTGTSAAF | no binding
VTEGDDVF | no binding
YRKGSSWD | binds
YRKGSAWD | binds
DGKEGYWA | no binding
DAEGDDGA | no binding
YRGAGSLD | binds
FRGAGSVD | binds
YRGAGSVD | binds
YRGAGFVD | no binding
FRGAGSVA | binds
SKTKSDVA | no binding
SKERGDWV | no binding
VERKGYLA | no binding
VETGNSSA | no binding
AGGGNAGD | no binding
VGGTSSAD | no binding
VRGRSSLF | binds
VRGGDDVF | no binding
VRRGSSAD | binds
VRRGSSAF | binds
VRRGSSLF | binds
VRGRSDVF | no binding
VREAADSF | no binding

Variant | antigen binding call
DAKENAVY | no binding
YTGGDDVY | no binding
VAEATDLY | no binding
DAGGASLD | no binding
STATADVA | no binding
SAGEGDWV | no binding
AKTRDFVA | no binding
DTAGDAAV | no binding
VKETSVLF | no binding
FKAEAFSF | no binding
FERTSALF | no binding
VRRGSSAS | binds
VKRGSSLF | binds
VRTEDDAS | no binding
FKRGSSLF | binds
VAKRDSAS | no binding
VAGTGSSV | no binding
DAEATDGA | no binding
DATGGDGY | no binding
DTGGSASA | no binding
YRKGGAVD | binds
YRKRGAAD | binds
YRKRGAVD | binds
YAKRDAGD | no binding

Variant | antigen binding call
YRKRGAGD | binds
AKATADVD | no binding
DTGGGDAV | no binding
YRGAGAAD | binds
YRGAGSAD | binds
YKGAGSAD | no binding
YAGAGSAD | no binding
YKGKSAWV | binds
YKGKGAWV | binds
VKGKGDWV | no binding
YAGKGAWV | no binding
YKTKSDWV | no binding
DEGGTDSA | no binding
YKGKGSAA | binds
SKAKGSAA | binds
SKGKGSAA | binds
SKGKGSSA | no binding
YKGKGFAA | no binding
SEEEGSAA | no binding
SKRRSVGA | no binding
SKGKGVGA | binds
